Assay results published in PubChem BioAssay AID1159580 (chemical genetic matrix, 2015).
Among all 5,500 compounds or so, about 2,000 (36%) were called active. Not shown: some 18% with an inconclusive outcome. Rule as the data show it: active = normalized growth mostly below about 0.91 (no sharp cut-off); inconclusive = no clear call, values can overlap the other calls; inactive = mostly above about 0.92. The list shows a part of the results.

Assay: chemical genetic growth profiling, strain panel (AID 1159580);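 also: tested at 20 µM; growth read once vehicle control cultures reached saturation at 30 °C; 1 = growth at the plate median or of vehicle wells; lower values mean less growth of the strain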
Settings: growth OD

Measured: normalized growth

CO[C@@H]1C[C@@H](C[C@H]2CC[C@H](C)[C@H]([C@@H](C)C(=O)O)O2)O[C@]2(O[C@](C)([C@H]3CC[C@@](C)(C4O[C@@H](C5O[C@@](O)(CO)[C@H](C)C[C@@H]5C)C[C@@H]4C)O3)C[C@H]2C)[C@@H]1C (stereo partly specified)
inactive: S. cerevisiae deletion strains, locus YAL013W, strain DEP1, active compounds read low 1.03 | S. cerevisiae deletion strains, locus YBR229C, strain ROT2, active compounds read low 1.04 | S. cerevisiae deletion strains, locus YCL029C, strain bik1, active compounds read low 0.955 | S. cerevisiae deletion strains, locus YDL035C, strain GPR1, active compounds read low 1.03 | S. cerevisiae deletion strains, locus YDL074C, strain BRE1, active compounds read low 1.01 | S. cerevisiae deletion strains, locus YDL101C, strain DUN1, active compounds read low 1.01 | S. cerevisiae deletion strains, locus YDL134C, strain PPH21, active compounds read low 1.01 | S. cerevisiae deletion strains, locus YDL185W, strain tfp1, active compounds read low 0.99 | S. cerevisiae deletion strains, locus YDL192W, strain arf1, active compounds read low 0.961 | S. cerevisiae deletion strains, locus YDR101C, strain arx1, active compounds read low 0.977 | S. cerevisiae deletion strains, locus YDR150W, strain NUM1, active compounds read low 1.04 | S. cerevisiae deletion strains, locus YDR162C, strain NBP2, active compounds read low 1.01 | S. cerevisiae deletion strains, locus YDR318W, strain mcm21, active compounds read low 0.966 | S. cerevisiae deletion strains, locus YDR388W, active compounds read low 0.981 | S. cerevisiae deletion strains, locus YDR502C, strain sam2, active compounds read low 0.99 | S. cerevisiae deletion strains, locus YEL061C, strain CIN8, active compounds read low 1.02 | S. cerevisiae deletion strains, locus YER110C, active compounds read low 1.03 | S. cerevisiae deletion strains, locus YER167W, strain BCK2, active compounds read low 1.02 | S. cerevisiae deletion strains, locus YGL078C, strain dbp3, active compounds read low 0.976 | S. cerevisiae deletion strains, locus YGL086W, strain mad1, active compounds read low 0.97 | S. cerevisiae deletion strains, locus YGL248W, strain PDE1, active compounds read low 1.01 | S. cerevisiae deletion strains, locus YGR078C, strain PAC10, active compounds read low 1.02 | S. cerevisiae deletion strains, locus YGR135W, strain pre9, active compounds read low 0.984 | S. cerevisiae deletion strains, locus YGR229C, strain SMI1, active compounds read low 1.02 | S. cerevisiae deletion strains, locus YGR252W, strain gcn5, active compounds read low 1.06 | S. cerevisiae deletion strains, locus YHR030C, strain SLT2, active compounds read low 1.03 | S. cerevisiae deletion strains, locus YHR079C, strain IRE1 (second series), active compounds read low 0.968 | S. cerevisiae deletion strains, locus YHR094C, strain hxt1, active compounds read low 0.992 | S. cerevisiae deletion strains, locus YHR129C, strain ARP1, active compounds read low 1.06 | S. cerevisiae deletion strains, locus YHR200W, strain rpn10, active compounds read low 0.968 | S. cerevisiae deletion strains, locus YIL066C, strain RNR3, active compounds read low 1.01 | S. cerevisiae deletion strains, locus YIL073C, strain SPO22, active compounds read low 0.984 | S. cerevisiae deletion strains, locus YIL125W, strain kgd1, active compounds read low 0.982 | S. cerevisiae deletion strains, locus YIR030C, strain dcg1, active compounds read low 0.982 | S. cerevisiae deletion strains, locus YJL095W, strain BCK1, active compounds read low 0.997 | S. cerevisiae deletion strains, locus YJL134W, strain LCB3, active compounds read low 1.03 | S. cerevisiae deletion strains, locus YJL168C, strain set2, active compounds read low 0.993 | S. cerevisiae deletion strains, locus YJL187C, strain SWE1 (second series), active compounds read low 1.01 | S. cerevisiae deletion strains, locus YJR043C, strain POL32, active compounds read low 1.02 | S. cerevisiae deletion strains, locus YJR075W, strain HOC1, active compounds read low 1 | S. cerevisiae deletion strains, locus YKL009W, strain mrt4, active compounds read low 0.98 | S. cerevisiae deletion strains, locus YKL068W, active compounds read low 1.01 | S. cerevisiae deletion strains, locus YKL085W, strain MDH1 (second series), active compounds read low 0.978 | S. cerevisiae deletion strains, locus YKL085W, strain MDH1, active compounds read low 0.978 | S. cerevisiae deletion strains, locus YKL190W, strain CNB1, active compounds read low 1.02 | S. cerevisiae deletion strains, locus YKR001C, strain vps1, active compounds read low 1.02 | S. cerevisiae deletion strains, locus YLR058C, strain SHM2, active compounds read low 1.02 | S. cerevisiae deletion strains, locus YLR102C, strain apc9, active compounds read low 0.997 | S. cerevisiae deletion strains, locus YLR268W, strain sec22, active compounds read low 0.929 | S. cerevisiae deletion strains, locus YLR330W, strain CHS5, active compounds read low 1.04 | S. cerevisiae deletion strains, locus YLR342W, strain FKS1 (second series), active compounds read low 1.03 | S. cerevisiae deletion strains, locus YLR371W, strain rom2, active compounds read low 0.999 | S. cerevisiae deletion strains, locus YLR418C, strain cdc73, active compounds read low 1.02 | S. cerevisiae deletion strains, locus YML016C, strain PPZ1, active compounds read low 1.03 | S. cerevisiae deletion strains, locus YML032C, strain rad52, active compounds read low 0.986 | S. cerevisiae deletion strains, locus YML124C, strain tub3, active compounds read low 0.983 | S. cerevisiae deletion strains, locus YMR078C, strain ctf18, active compounds read low 1.03 | S. cerevisiae deletion strains, locus YMR223W, strain ubp8, active compounds read low 0.994 | S. cerevisiae deletion strains, locus YMR263W, strain SAP30, active compounds read low 1.01 | S. cerevisiae deletion strains, locus YMR307W, strain GAS1, active compounds read low 1.17 | S. cerevisiae deletion strains, locus YNL067W, strain RPL9B, active compounds read low 1.01 | S. cerevisiae deletion strains, locus YNL128W, strain TEP1, active compounds read low 1.04 | S. cerevisiae deletion strains, locus YNL153C, strain GIM3, active compounds read low 0.999 | S. cerevisiae deletion strains, locus YNL233W, strain BNI4, active compounds read low 0.996 | S. cerevisiae deletion strains, locus YNL250W, strain rad50, active compounds read low 0.966 | S. cerevisiae deletion strains, locus YNL271C, strain bni1, active compounds read low 1.01 | S. cerevisiae deletion strains, locus YNL298W, strain CLA4, active compounds read low 0.989 | S. cerevisiae deletion strains, locus YNL307C, strain MCK1, active compounds read low 1.01 | S. cerevisiae deletion strains, locus YNL322C, strain KRE1, active compounds read low 1.02 | S. cerevisiae deletion strains, locus YNR052C, strain pop2, active compounds read low 0.976 | S. cerevisiae deletion strains, locus YOL006C, strain TOP1, active compounds read low 0.814 | S. cerevisiae deletion strains, locus YOL012C, strain htz1 1.61 | S. cerevisiae deletion strains, locus YOL147C, strain pex11, active compounds read low 0.989 | S. cerevisiae deletion strains, locus YOR061W, strain CKA2, active compounds read low 1.02 | S. cerevisiae deletion strains, locus YOR069W, strain VPS5, active compounds read low 1.03 | S. cerevisiae deletion strains, locus YOR136W, strain idh2, active compounds read low 0.976 | S. cerevisiae deletion strains, locus YOR144C, strain elg1, active compounds read low 0.988 | S. cerevisiae deletion strains, locus YOR184W, strain ser1, active compounds read low 0.975 | S. cerevisiae deletion strains, locus YOR316C, strain cot1, active compounds read low 0.99 | S. cerevisiae deletion strains, locus YPL055C, strain LGE1, active compounds read low 1.03 | S. cerevisiae deletion strains, locus YPL241C, strain CIN2, active compounds read low 1.04 | S. cerevisiae deletion strains, locus YPR119W, strain clb2, active compounds read low 0.99 | S. cerevisiae deletion strains, locus YPR141C, strain kar3, active compounds read low 0.986 | S. cerevisiae deletion strains, locus YPR163C, strain tif3, active compounds read low 1.01 | S. cerevisiae deletion strains, locus YPR167C, strain met16, active compounds read low 0.977 | S. cerevisiae deletion strains, strain wtn01, active compounds read low 0.969 | S. cerevisiae strains, strain wild type, active compounds read low 1
active: S. cerevisiae deletion strains, locus YBR021W, strain FUR4, active compounds read low 1.19 [resistant] | S. cerevisiae deletion strains, locus YER155C, strain BEM2, active compounds read low 1.08 [resistant] | S. cerevisiae deletion strains, locus YLR039C, strain RIC1, active compounds read low 1.35 [resistant] | S. cerevisiae deletion strains, locus YLR262C, strain YPT6, active compounds read low 1.45 [resistant]
